Sampled rows, rich in hits. Any-hit rate of the full collection: about 4.1%.
tim10-1 inh: growth inhibitors of tim10-1 mutant yeast | S. cerevisiae tim10-1 ts strain growth, BacTiter-Glo, 24 h | inhibition, % at 20 µM | 330,000 compounds, 2.2% hits | AID 463190;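 active = inhibition of at least 40%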;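 note: mutant grown at 25 °C; 0% = DMSO wells with yeast and 100% = wells holding no yeast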
NALP3 yeast inh: blocks the NALP3 inflammasome reconstituted in yeast; Yeast reconstituted NLRP3/ASC/caspase-1, beta-gal luminescence, 24 h; inhibition, % at 10 µM; 330,000 compounds, 0.39% hits; AID 2825;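 active = inhibition of 50% or more; inactive = inhibition below 50%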;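 note: plate controls were induced DMSO wells for no effect and uninduced yeast grown without galactose for full effect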
TIM10 inh: TIM10 yeast growth inhibition; 330,000 compounds, 1.4% hits; inhibition, % at 10 µM; AID 463195; S. cerevisiae TIM10 strain growth, BacTiter-Glo luminescence, 24 h;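 active = inhibition of 40% or more at the single tested concentration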;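 note: wild-type TIM10 isogenic control strain grown at permissive 25 °C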
tim23-1 inh: inhibits growth of tim23-1 mutant yeast; 330,000 compounds, 1.3% hits; inhibition, % at 20 µM; AID 463212; S. cerevisiae tim23-1 growth, BacTiter-Glo luminescence, 24 h;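 active = growth inhibition of the mutant yeast at or above 50%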;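 note: temperature-sensitive mutant grown at 25 °C; plate controls were DMSO-treated mutant yeast for no effect and medium wells lacking yeast for full effect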
NALP1 inh: inhibitors of NALP1 inflammasome in yeast; S. cerevisiae NALP1/ASC/caspase-1 growth, X-gal OD620, 72 h; AID 2071; 280,000 compounds, 0.61% hits; inhibition, % at 10 µM; in the data active = inhibition mostly above about 24%, no sharp cut-off; inactive = mostly below about 32%
tim10-1 conf: tim10-1 yeast growth inhibition, confirmed. shares compounds with tim10-1 inh. S. cerevisiae tim10-1 ts strain growth, BacTiter-Glo, 24 h. inhibition, % at 20 µM. 7,400 compounds, 56% hits. AID 463213;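 active = inhibition of yeast growth at or above a set limit in either of two repeat tests at 20 µM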;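 note: tim10-1 mutant grown at permissive 25 °C to find synthetic lethal compounds; 0% = DMSO yeast wells and 100% = medium wells without yeast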
Starred values were filed as active, the others as inactive; · = not tested or not shown.

SMILES	tim10-1 inh	NALP3 yeast inh	TIM10 inh	tim23-1 inh	NALP1 inh	tim10-1 conf
C/C(=N\Nc1nc2ccccc2s1)c1ccc2c(c1)OCO2	42*	2	31	23	34	5
CCC(=O)c1cn([C@H](CCC(OC)OC)CC(=O)OC(C)(C)C)cc1CC	14	-4	15	13	·	·
CCN(CC)S(=O)(=O)c1ccc(N2CCCC2)c(NS(=O)(=O)c2ccc(F)cc2)c1	40*	0	4	28	1	16
O=[N+]([O-])c1cccc(N(CC(O)CN2CCCCC2)S(=O)(=O)c2ccccc2)c1 (stereo not given)	-10	11	-17	-96	30	·
CCOC(=O)c1ccccc1NC(=O)COC(=O)C1CCN(S(=O)(=O)c2ccccc2C(=O)OC)CC1	5	4	3	17	·	·
Cc1nn(Cc2c(F)c(F)c(F)c(F)c2F)c(C)c1NC(=O)c1ccc(COc2ccccc2Cl)o1	46*	1	38	30	7	32*
COc1ccc2c(c1)CC/C(=C\c1ccc(OC)c(Cn3cccn3)c1)C2=O	23	8	6	32	11	·
CCCc1nnc2c(N(C)S(=O)(=O)c3ccc(C)cc3)nc3ccccc3n12	40*	-17	18	16	29	10
COc1ccc(CN(C(=O)CN2C(=O)COc3ccccc32)C2CCCC2)c(OC)c1	40*	6	23	40	10	15
Cc1ccc(Nc2ccc3nonc3c2[N+](=O)[O-])cc1	12	4	14	7	5	·
COc1ccc(-c2csc3ncnc(NCCN4CCOCC4)c23)cc1	19	10	11	25	-4	·
CC(C)CN(CC(C)C)C(=S)Nc1ccc(Cl)cc1	55*	1	37	44	0	47*
Cc1ccc2c(c1)N(C(=O)CCC(=O)NCCCN1CCOCC1)CCO2	-11	0	1	1	15	·
CCCCn1c(/N=C/c2c[nH]c3ccccc23)nc2ccccc21	41*	27	2	33	17	22
Cc1ccc(C2C(N)C(=O)N2c2ccc(C)cc2)cc1 (stereo not given)	29	22	-13	11	14	·
COc1ccc(-c2csc(NC3=NCCCCC3)n2)cc1	16	31	27	30	4	·
Cc1cc2[nH]c(=O)c(=O)[nH]c2cc1S(=O)(=O)NCc1ccc(Cl)cc1	11	3	-3	20	6	·
Cc1nc2nc(C)c(NS(=O)(=O)c3ccc(CC(C)C)cc3)c(=O)n2[nH]1	8	-1	-12	14	-14	·
O=C(/C=C/c1cccs1)c1cc(Br)ccc1OC(=O)N1CCOCC1	56*	20	37	35	48	43*
COc1cc2c(cc1NC(=O)COC(=O)[C@@H](NC(=O)c1ccccc1F)C(C)C)oc1ccccc12	40*	16	21	20	22	20
O=C(c1ccc2nc(N3CCOCC3)sc2c1)N1CCC(Cc2ccccc2)CC1	54*	41	39	49	-1	43*
CCCCCCCCNC(=O)c1ccc(C)cc1	-10	45	-15	11	6	·
CCCC(C)C(=O)Nc1nc(C)c(-c2csc(Nc3ccc(Cl)cc3)n2)s1 (stereo not given)	44*	-4	30	39	0	19
CC1(C)CC(=O)C2=C(C1)N=C1c3ccccc3C(=O)C1C2c1ccc(Cl)cc1 (stereo not given)	44*	13	35	32	24	31*
COc1ccc(NC(=O)CC2SC(=O)NC2=O)cc1 (stereo not given)	41*	8	10	36	4	34*
SMILES	tim10-1 inh	NALP3 yeast inh	TIM10 inh	tim23-1 inh	NALP1 inh	tim10-1 conf
COc1cc2c(cc1OC)C(Nn1cnnc1)=NC1(CCCC1)C2	-3	8	10	9	-6	·
COc1cc2c(cc1OC)/C(=C/c1ccc(Br)cc1)C(=O)OC2	43*	6	-13	49	26	16
Cc1cccc(C)c1NS(=O)(=O)c1ccc(OCCNS(C)(=O)=O)cc1	-7	11	-3	2	19	·
CC(=O)Nc1cccc(-c2nnc3c4ccccc4c(C)nn23)c1	17	-7	9	11	-15	·
O=C(/C=C1\NC2(CCCC2)Cc2ccccc21)C(=O)N/N=C/c1ccc(O)c(O)c1	7	14	4	19	6	·
CCCOC(=O)c1ccc(Oc2cn[nH]c2-c2ccc(OCC)cc2O)cc1	28	3	22	35	-1	·
Cc1cc(C)c2cc(C#N)c(N3CCCN(C(=S)NCCCN(C)C)CC3)nc2c1	40*	17	32	36	16	31*
O=C(CCc1nnc2ccc(NCc3ccco3)nn12)Nc1ccc(F)cc1F	1	0	0	-7	-20	·
O=C(CC(Nc1ccccc1)C(=O)O)c1ccccc1 (stereo not given)	16	11	8	17	-11	·
CCOC(=O)Cc1csc(NC(=S)NC(=O)c2ccc(C)cc2)n1	17	-12	24	-6	21	·
O=C1Nc2cc(C(=O)N3CCN(c4ccccn4)CC3)ccc2S/C1=C\c1ccccc1	42*	22	30	42	1	-8
O=C(Nc1ccc2c(c1)OCO2)c1nn(-c2ccccc2)c(=O)c2ccccc12	44*	13	18	25	16	17
COc1ccc2c(COC(=O)CNC(=O)C34CC5CC(CC(C5)C3)C4)cc(=O)oc2c1	42*	15	19	29	·	27
COc1ccc(OCC(=O)Nc2ccc(S(=O)(=O)N3CCCCC3)cc2)cc1	45*	7	28	43	0	52*
CC(C)(C)c1ccc(OCCOc2ccc(C(C)(C)C)cc2NC=O)c(NC=O)c1	47*	5	22	43	17	20
Cn1c(=O)[nH]c(=O)c2c1nc(N1CCCCCC1)n2CCCSc1nnnn1-c1ccccc1	41*	-2	15	17	24	24
COc1ccccc1C(CCNCc1ccccc1)c1ccc(OC(C)C)cc1 (stereo not given)	41*	13	21	32	38	31*
COc1cccc(C(C(=O)NC2CCCC2)N(CC2CCCO2)C(=O)Cc2cccs2)c1 (stereo not given)	45*	6	14	12	-12	21
Cc1c(C(=O)N2CCc3ccccc3C2)sc2nc(-c3ccccc3)cn12	51*	15	36	41	16	35*
CNC(=O)C(C)Sc1ccc(S(=O)(=O)N2CCOCC2)cn1 (stereo not given)	-9	3	13	4	·	·
CC(=O)c1ccc2noc(-c3ccccc3)c2c1	-5	19	-5	4	7	·
CC(=O)c1ccc(N2CCC(c3cc(-c4ccc(Cl)cc4Cl)n[nH]3)CC2)c([N+](=O)[O-])c1	44*	13	36	16	3	22
